We go through 32 molecules from ChEMBL document CHEMBL3433997, “St. Jude Leishmania screening dataset” (2016).

Format in all cases: functional
The target in assay [1] is Solute carrier family 2, facilitated glucose transporter member 1 (Homo sapiens) (UniProt P11166). Put plainly: ST_JUDE_LEISH: Cytotoxicity at 2uM final concentration against transgenic Leishmania Mexicana promastigotes LmGLUT1 that are glucose transport deficient and complemented with the human glucose transporter GLUT1. Activity is measured by DNA content using SYBR green in vitro.
Sequence of Solute carrier family 2, facilitated glucose transporter member 1 (Homo sapiens) (P11166 whole entry): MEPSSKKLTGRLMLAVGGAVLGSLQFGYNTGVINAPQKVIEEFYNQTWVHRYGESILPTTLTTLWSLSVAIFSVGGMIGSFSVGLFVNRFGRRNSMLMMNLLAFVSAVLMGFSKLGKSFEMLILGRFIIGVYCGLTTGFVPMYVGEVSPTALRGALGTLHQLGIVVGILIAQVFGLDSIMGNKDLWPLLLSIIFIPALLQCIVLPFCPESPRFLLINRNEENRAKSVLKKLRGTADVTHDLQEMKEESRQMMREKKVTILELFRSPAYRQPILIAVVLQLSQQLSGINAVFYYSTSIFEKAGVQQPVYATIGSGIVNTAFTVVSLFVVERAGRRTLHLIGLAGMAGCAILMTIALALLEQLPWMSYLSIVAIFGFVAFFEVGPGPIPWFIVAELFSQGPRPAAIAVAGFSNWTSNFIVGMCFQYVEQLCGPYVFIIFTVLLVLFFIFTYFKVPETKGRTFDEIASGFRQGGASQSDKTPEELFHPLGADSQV

For assay [2], the target named is Hexose transporter 1 (Plasmodium falciparum) (UniProt O97467). Kind of assay: ST_JUDE_LEISH: Cytotoxicity at 2uM final concentration against transgenic Leishmania Mexicana promastigotes LmPfHT that are glucose transport deficient and complemented with the Plasmodium falciparum hexose transporter. Activity is measured by DNA content using SYBR green in vitro.
Assay [3] deals with Glucose transporter (Leishmania mexicana) (UniProt O61059). Kind of assay: ST_JUDE_LEISH: Cytotoxicity at 2uM final concentration against transgenic Leishmania Mexicana promastigotes LmGT2 that are glucose transport deficient and complemented with the L. Mexicana glucose transporter 2. Activity is measured by DNA content using SYBR green in vitro.

Molecules are shown by their SMILES.

The term inhibition denotes the change of the read-out against control, counted positive when it falls.

In the case of `FC(F)(F)c1ccc2[nH]c(-c3ccc(-c4ccc(CN5CCN(c6cnccn6)CC5)cc4)s3)nc2c1`, the inhibition was 2.24% in assay [1], 1.86% in assay [2] and -2.19% in assay [3].

Take `CCN1CCN(CC(O)CNC(=O)Nc2ccc(Cl)cc2)CC1` (stereo unspecified): the inhibition in assay [1] came out at 8.67%; in assay [2], 8.82%; in assay [3], 6.63%.

For the molecule `COc1ccccc1N1CCN(CCCCNC(=O)c2ccc(NC(=O)c3ccc(OC(F)(F)F)cc3)cc2)CC1`, the inhibition in assay [1] is 1.23%; in assay [2] it was -0.16%; in assay [3] it was 1.25%.

Take `N#Cc1ccc(N(CCNS(=O)(=O)c2cc(Br)c(Cl)s2)Cc2ccccc2C(F)(F)F)cc1C(F)(F)F`: the figures for the inhibition in assay [1], in assay [2] and in assay [3] were 3.37%, 0.82% and 1.55%, respectively.

On to `CN(CCCc1c[nH]c2ccccc12)CC1CCN(C(=O)/C=C/c2ccc(Cl)c(Cl)c2)CC1`, for which the inhibition in assay [1] was -3.42%; in assay [2], -1.25%; in assay [3], -1.38%.

Regarding `CN1CC[C@@H](Oc2cc(CNC(=O)c3ccc(-c4ccc(Cl)cc4)s3)ccc2C(F)(F)F)C1`, the values for the inhibition in assay [1], in assay [2] and in assay [3] were -1.97%, -1.98% and -1.59%, respectively.

For the molecule `C[C@@H](Oc1cc(-n2cnc3ccc(OCC4CCN(S(C)(=O)=O)CC4)cc32)sc1C(N)=O)c1ccccc1C(F)(F)F`, the inhibition in assay [1] is 11.6%; in assay [2], 9.1%; in assay [3], 4.63%.

In the case of `Cc1cccc2nc(-c3ccc(-c4ccc(CNCc5ccccc5)cc4)s3)[nH]c12`, the inhibition in assay [1] is 8.05%; in assay [2], 4.44%; in assay [3] it was 3.06%.

Turning to `Cc1cccc2nc(-c3ccc(-c4ccc(CN5CCCC(O)C5)cc4)s3)[nH]c12` (stereo unspecified), the inhibition in assay [1] stood at 6.59%; in assay [2], 7.2%; in assay [3], 3.86%.

As to `COCCNCc1ccc(-c2ccccc2CNC2CCN(Cc3ccccc3)CC2)cc1`, the inhibition in assay [1] was 1.97%; in assay [2], 2.36%; in assay [3], -0.28%.

As for `CCCNC(=O)c1cncc(-c2ccc(CNC3Cc4ccccc4C3)cc2)c1`, the inhibition in assay [1] is 0%; in assay [2], 0.51%; in assay [3], -1.1%.

Consider `COc1ccc(-c2nc3c(N)nc(N)nc3nc2-c2ccccc2Cl)cc1.COc1ccc(-c2nc3nc(N)nc(N)c3nc2-c2ccccc2Cl)cc1`, for which the inhibition worked out at 9.91% in assay [1], 10.5% in assay [2] and 6.97% in assay [3].

As to `COc1cccc(C(=O)C2CC2CN(C)CC(O)c2cc(C)c(OC)cc2C)c1` (stereo unspecified), the inhibition is 1.05% in assay [1], -1.24% in assay [2] and 0.15% in assay [3].

For the molecule `NS(=O)(=O)c1ccccc1Nc1nc(Nc2ccc(N3CCOCC3)cc2)nc2c1CCC2`, the inhibition in assay [1] was 11.1%; in assay [2] it was 4.49%; in assay [3], 3.91%.

Take `Cc1cc(N(C)C)nc(Nc2ccc(NC(=O)COc3ccccc3)cc2)n1`: the inhibition in assay [1] is 2.72%; in assay [2], 7.92%; in assay [3], -2.15%.

`CCCCc1ccc(Cc2cnc3nc(N)nc(N)c3c2C)cc1`: the inhibition stood at 11.6% in assay [1], 23% in assay [2] and 15.6% in assay [3].

Turning to `Cc1c(C(=O)C2CC2CN2CCC(N3CCCC3)CC2)sc2ccccc12` (stereo unspecified), the values for the inhibition in assay [1], in assay [2] and in assay [3] were 7.33%, 11.8% and 5.26%, respectively.

Consider `CC(C)c1ccc(NC(=O)c2ccc(C(=O)NCC3CCN(CC4CCCCC4)CC3)cc2)cc1`, for which the inhibition in assay [1] was found to be 3.12%; in assay [2], 1.53%; in assay [3], 1.95%.

Regarding `Cc1cc(N)c2cc(NC(=O)/C=C/c3ccccc3)ccc2n1`, the inhibition was -0.18% in assay [1], 0.45% in assay [2] and -0.79% in assay [3].

In the case of `CCNc1cc(C(=O)N[C@@H](Cc2ccccc2)[C@H](O)CNC(C)(C)CSCC(C)C)cc(N2CCCC2=O)c1`, the inhibition was 1.84% in assay [1], 2.11% in assay [2] and -1.53% in assay [3].

`CC(=O)Oc1c(Br)c(C)nc(C)c1-c1ccc(Oc2ccc(OC(F)(F)F)cc2)cc1`: the inhibition worked out at 1.58% in assay [1], 0.11% in assay [2] and 0.37% in assay [3].

On to `N=C(N)NC(=O)Nc1cc(Cl)c(Cl)c(Br)c1`, for which the inhibition turned out to be 6.7% in assay [1], 5.82% in assay [2] and 2.08% in assay [3].

In the case of `O=C(Nc1cccc(-c2cccc(-c3nc4ccccc4[nH]3)c2)c1)Nc1ccc(Cl)c(Cl)c1`, the figures for the inhibition in assay [1], in assay [2] and in assay [3] were 6.2%, 6.7% and 7.6%, respectively.

In the case of `COc1cc2c(cc1OC)-c1cc(=Nc3c(C)cc(C)cc3C)n(C)c(=O)n1CC2`, the inhibition in assay [1] was determined as 0.22%; in assay [2] it was 2.72%; in assay [3] it was 0.49%.

Consider `CC(C)(NCc1ccc(OC(F)(F)F)cc1)c1nc(-c2ccc(Cl)c(O)c2)c(-c2ccncc2)[nH]1`, for which the inhibition is -0.58% in assay [1], -0.36% in assay [2] and 1.94% in assay [3].

As for `O=C(Nc1ccc(F)c([N+](=O)[O-])c1)Nc1cc(C(F)(F)F)ccc1Cl`, the inhibition in assay [1] is 0.18%; in assay [2] it was 7.68%; in assay [3], 1.2%.

For `CC(C)CN1CCCN(Cc2cccc(NC(=O)c3cc4ccccc4s3)c2)CC1`, the results for the inhibition in assay [1], in assay [2] and in assay [3] were -0.04%, -0.28% and -5.16%, respectively.

Take `CC(C)C(C(=O)Nc1ccc2c(c1)OCO2)c1ccc(Cl)cc1` (stereo unspecified): the inhibition turned out to be 3.38% in assay [1], 2.76% in assay [2] and 1.99% in assay [3].

Turning to `COc1ccccc1C1CCN(C2CCC(NC(=O)/C=C/c3cccc(C(F)(F)F)c3)CC2)CC1` (stereo unspecified), the inhibition in assay [1] is 3.95%; in assay [2], 3.68%; in assay [3], 5.04%.

For the molecule `O=C(Nc1ccc(F)c(Cl)c1)c1cc([N+](=O)[O-])cc2cn[nH]c12`, the figures for the inhibition in assay [1], in assay [2] and in assay [3] were -0.64%, -0.66% and -2.22%, respectively.

As for `O=C(Cc1ccc(-c2ccccc2)cc1)N[C@H]1CCN(Cc2ccc(OCCCN3CCCCC3)cc2)C1`, the inhibition in assay [1] was 18.6%; in assay [2] it was 17.2%; in assay [3] it was 8.12%.

With `O=C(/C=C/c1c(Cl)cccc1Cl)NC1CCC(CN2CCC(c3c[nH]c4ccncc34)CC2)CC1` (stereo unspecified), the results for the inhibition in assay [1], in assay [2] and in assay [3] were 5.27%, 5.98% and 4.84%, respectively.
